Data from the supplement of paper PMC10646978.
± gives the standard deviation.

Legend:
Conditions in all cases: modulator concentration 10 µM
[1] = test system: RAW-Dual (murine macrophage reporter line); assay: NF-kB reporter (SEAP) activity fold change vs agonist alone; higher = enhanced NF-kB activity
How it was run: (§1)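 Overnight stimulation with a PRR agonist followed pre-incubation for 1 hour at 37 °C with compound at 10 μM final. This was done in RAW-Dual murine macrophage reporter cells seeded at 50 000 per well in 384-well plates. NF-κB (SEAP, QUANTI-Blue absorbance at 620 nm) and IRF (Lucia luciferase, QUANTI-Luc luminescence) were read from the supernatant. Each reporter's fold change relative to the mean agonist-only control on the same plate was averaged over replicate plates.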

[2] = test system: RAW-Dual (murine macrophage reporter line); assay: IRF reporter (Lucia luciferase) activity fold change vs agonist alone; higher = enhanced IRF activity
How it was run: as §1

[3] = test system: RAW-Dual (murine macrophage reporter line); assay: viability score (confluency relative to resting cells, overnight) (fraction); higher = more viable, active = viable (0.7 or more)
How it was run: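 In 384-well plates, RAW-Dual macrophages received compound at a final 10 μM overnight. Two confluency masks were then made with IncuCyte software from IncuCyte images of all imaged wells. The viability score is defined as confluency relative to resting cells. Passing the cutoff required both masks to lie above 70% of resting cells.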

[4] = agonist: CpG ODN 1826 0.5 ug/mL

SMILES | NF-kB reporter [1, 4] | NF-kB reporter ([1]; agonist: LPS 0.1 ug/mL) | NF-kB reporter ([1]; agonist: MPLA […]) | IRF reporter ([2]; agonist: 3'3'-cGAMP 10 ug/mL) | IRF reporter ([2]; agonist: LPS 0.1 ug/mL) | IRF reporter ([2]; agonist: MPLA […]) | viability score [3]
O=C(NCCN1CCOCC1)c1ccc(Cl)nc1 | 0.917 ± 0.17 | 1.15 ± 0.13 | 0.995 ± 0.1 | 0.987 ± 0.026 | 1.12 ± 0.21 | 1.09 ± 0.13 | 0.972 (active)
CC(=O)OC1CCC2(C)C(CCC3C4CCC(=O)C4(C)CCC32)C1 (stereo not drawn) | 1.22 ± 0.29 | 1.06 ± 0.054 | 1.02 ± 0.089 | 0.939 ± 0.032 | 1.21 ± 0.19 | 1.11 ± 0.18 | 1.01 (active)
Cc1cccc(COc2ccc(C=C3C(=O)NC(=S)NC3=O)cc2)c1 | 0.855 ± 0.07 | 0.875 ± 0.047 | 1.14 ± 0.099 | 0.844 ± 0.056 | 0.992 ± 0.093 | 0.969 ± 0.12 | 0.981 (active)
COc1ccccc1N1C(=O)C(=Cc2ccc(C)s2)C(=O)NC1=S | 1.07 ± 0.11 | 1.08 ± 0.093 | 0.973 ± 0.084 | 0.953 ± 0.049 | 1.8 ± 0.28 | 1.39 ± 0.14 | 0.992 (active)
COC(=O)COc1ccc(C=C2C(=O)NC(=S)N(c3cccc(Cl)c3Cl)C2=O)cc1OC | 0.959 ± 0.09 | 1.04 ± 0.086 | 0.932 ± 0.063 | 0.909 ± 0.048 | 1.35 ± 0.12 | 1.14 ± 0.12 | 1.01 (active)
COc1ccc(OC)c(C=C2C(=O)NC(=O)NC2=O)c1 | 1.15 ± 0.12 | 0.845 ± 0.061 | 1.12 ± 0.061 | 0.99 ± 0.17 | 0.995 ± 0.05 | 1.01 ± 0.16 | 0.995 (active)
CC(C)NC(C)C(O)c1ccc2c(c1)CCCC2.Cl (stereo not drawn) | 0.838 ± 0.066 | 1 ± 0.086 | 1.1 ± 0.038 | 0.818 ± 0.091 | 1 ± 0.099 | 0.891 ± 0.23 | 0.994 (active)
COc1ccc(-n2c(C)nc3ccc(NC(=O)CC4CCCC4)cc3c2=O)cc1 | 1.14 ± 0.14 | 1.06 ± 0.13 | 0.932 ± 0.075 | 0.946 ± 0.048 | 0.925 ± 0.073 | 0.875 ± 0.15 | 1.01 (active)
O=C(O)CCCc1ccc(N(CCCl)CCCl)cc1 | 1.03 ± 0.17 | 1.03 ± 0.084 | 1.11 ± 0.13 | 0.912 ± 0.027 | 1.29 ± 0.28 | 1.08 ± 0.12 | 0.994 (active)
c1ccc2c(c1)Nc1ccccc1S2 | 1.02 ± 0.25 | 0.934 ± 0.048 | 0.881 ± 0.11 | 0.778 ± 0.026 | 1.31 ± 0.25 | 1.32 ± 0.13 | 0.939 (active)
CN1Cc2c(ccc3c2OCO3)C2C(O)Cc3cc4c(cc3C21)OCO4 (stereo not drawn) | 1.75 ± 0.13 | 1.49 ± 0.12 | 1.79 ± 0.19 | 0.269 ± 0.012 | 1.64 ± 0.22 | 2 ± 0.38 | 0.883 (active)
COc1ccc2c(c1O)-c1c(OC)c(OC)cc3c1C(C2)N(C)CC3 (stereo not drawn) | 0.618 ± 0.051 | 0.905 ± 0.088 | 1.1 ± 0.1 | 0.903 ± 0.046 | 1.29 ± 0.14 | 1.45 ± 0.17 | 1.04 (active)
CCC1(c2cccc(O)c2)CCCCN(C)C1.Cl (stereo not drawn) | 0.894 ± 0.13 | 0.99 ± 0.054 | 1 ± 0.047 | 1.08 ± 0.088 | 0.963 ± 0.043 | 0.948 ± 0.21 | 1.01 (active)
CCOC(=O)c1ccccc1-c1ccc(C=C2C(=O)NC(=O)N(c3ccccc3C)C2=O)o1 | 0.727 ± 0.082 | 0.444 ± 0.025 | 0.358 ± 0.051 | 0.655 ± 0.023 | 0.631 ± 0.096 | 0.321 ± 0.088 | 0.0805 (inactive)
